Results from PubChem BioAssay (Tox21).
“And” between values parts separate entries of the source, which are not always exact repeats. Equal values may be shown once. Records with an inconclusive call do not appear. Where a call stands in place of a potency, no number is given. The source made the active and inactive calls. The call rests on the fitted dose curve; in most records, active means well fitted cell-killing curve with a large enough effect in the repeat runs; inconclusive means weak or mixed curves, or effect the other way; inactive means flat fitted curve, though single readings scatter.

Experiment: qHTS RealTime-Glo MT Cell Viability Assay in HEK293 cells - 8 hour (AID 1224887); further: nearly all actives have a fitted effect of over 50% in size
Settings: RealTime-Glo luminescence; series mostly up to 76.8 µM
Description: U.S. Tox21 Program National Center for Advancing Translational Sciences [NCATS] NIH Chemical Genomics Center [NCGC] U.S. Environmental Protection Agency [EPA] National Institutes of Environmental Health Sciences [NIEHS] National Toxicology Program [NTP] U.S. Food and Drug Administration [FDA] Tox21 Assay Overview: Measure of cell viability is critical in the cell-base assay. Analysis of cell viability is necessary for the characterization of cell responses to cytotoxic drugs and environmental stress. A RealTime-Glo MT Cell Viability Assay to monitor cell viability in real time of continues cell culture during 40 hours of compound treatment was used to screen Tox21 10K library compounds in Hek293 cells. The RealTime-Glo MT Cell Viability Assay is a nonlytic, homogeneous, bioluminescent method to measure cell viability in real time using a simple, plate-based method. The assay involves adding NanoLuc luciferase and a cell-permeant prosubstrate to cells in culture. Viable cells reduce the proprietary prosubstrate to generate a substrate for NanoLuc luciferase. This substrate diffuses from cells into the surrounding culture medium, where it is rapidly used by the NanoLuc Enzyme to produce a luminescent signal. The signal correlates with the number of viable cells, making the assay well suited for cytotoxicity studies.
Tox21 Assay Protocol Summary: The mixture of Hek293 cell suspension and reagents were dispensed at 600cells/6 ul/well in 1536-well tissue culture treated black solid bottom plates using a Multidrop dispenser. After the assay plates were incubated at a 37 C/5% CO2 incubator for 5 hours, 23 nL of compounds dissolved in DMSO, positive and negative controls was transferred to the assay plate by a pintool work station. The plates were incubated at 37 C for 40 hours. The luminescence intensity were measured at 0h, 8h, 16h, 24h, 32h and 40h time points using ViewLux plate reader during compound treatment.
Potency means the concentration at half of the fitted maximal effect.

**Q.** Which Potency does the source give for `CCCCCCCCCCCOC(=O)c1ccccc1C(=O)OCCCCCCCCCCC` here?
**A.** inactive

**Q.** With `Cc1cc(Cl)ccc1OCCCC(=O)O` as the compound, how does the Potency read?
**A.** inactive

**Q.** Which Potency does the source give for `Brc1ccc(Oc2cc(Br)c(Br)cc2Br)c(Br)c1` here?
**A.** inactive

**Q.** Which Potency does the source give for `CCN(N=O)C(N)=O` here?
**A.** inactive

**Q.** With `COP(=S)(OC)Oc1cc(Cl)c(Cl)cc1Cl` as the compound, how does the Potency read?
**A.** inactive

**Q.** With `c1ccc(P(c2ccccc2)c2ccccc2)cc1` as the compound, how does the Potency read?
**A.** inactive

**Q.** With `O=S(=O)(Oc1ccc(Cl)cc1)c1ccc(Cl)cc1` as the compound, how does the Potency read?
**A.** inactive

**Q.** Which Potency does the source give for `O=[N+]([O-])c1cccc2ccccc12` here?
**A.** inactive

**Q.** With `Cc1ccc(OP(=O)(Oc2ccc(C)cc2)Oc2ccc(C)cc2)cc1` as the compound, how does the Potency read?
**A.** inactive

**Q.** For `C=CCN(CC=C)C(=O)C(Cl)Cl`, which Potency is on record?
**A.** inactive

**Q.** Which Potency does the source give for `Nc1ccc(-c2ccc(N)c(N)c2)cc1N` here?
**A.** inactive

**Q.** With `O=c1oc2ccccc2c(O)c1C(CC(O)c1ccc(-c2ccc(Br)cc2)cc1)c1ccccc1` (stereo not given) as the compound, how does the Potency read?
**A.** inactive

**Q.** With `O=P(Oc1ccccc1)(Oc1ccccc1)Oc1ccccc1` as the compound, how does the Potency read?
**A.** inactive

**Q.** With `CCN(CC)C(=O)/C(Cl)=C(\C)OP(=O)(OC)OC` as the compound, how does the Potency read?
**A.** inactive

**Q.** Which Potency does the source give for `c1ccc(-c2cccc(-c3ccccc3)c2)cc1` here?
**A.** inactive

**Q.** For `CCC(C)(c1ccc(O)cc1)c1ccc(O)cc1`, which Potency is on record?
**A.** inactive

**Q.** For `O=C1C=CC(=O)C=C1`, which Potency is on record?
**A.** inactive

**Q.** Which Potency does the source give for `CC(C)(C)c1ccccc1O` here?
**A.** inactive

**Q.** For `CC1(C)C(C=C(Cl)Cl)C1C(=O)OC(C#N)c1cccc(Oc2ccccc2)c1` (stereo not given), which Potency is on record?
**A.** inactive

**Q.** For `CNC(=O)Oc1cccc2c1OC(C)(C)O2`, which Potency is on record?
**A.** inactive

**Q.** For `O=C(NC(=O)c1c(F)cccc1F)Nc1ccc(Cl)cc1`, which Potency is on record?
**A.** inactive

**Q.** With `CC(C)=CC1C(C(=O)OCc2coc(Cc3ccccc3)c2)C1(C)C` (stereo not given) as the compound, how does the Potency read?
**A.** inactive

**Q.** For `NNC(=S)NN`, which Potency is on record?
**A.** inactive

**Q.** With `CCCCNC(=O)n1c(NC(=O)OC)nc2ccccc21` as the compound, how does the Potency read?
**A.** inactive

**Q.** For `CC(C)(c1cc(Cl)c(O)c(Cl)c1)c1cc(Cl)c(O)c(Cl)c1`, which Potency is on record?
**A.** inactive

**Q.** Which Potency does the source give for `CC(O)CCO` (stereo not given) here?
**A.** inactive

**Q.** With `CC(C)(OOC(C)(C)c1ccccc1)c1ccccc1` as the compound, how does the Potency read?
**A.** inactive

**Q.** For `Cc1ccc(N)c(N)c1`, which Potency is on record?
**A.** inactive

**Q.** With `C=C(C)[C@H]1Cc2c(ccc3c2O[C@@H]2COc4cc(OC)c(OC)cc4[C@@H]2C3=O)O1` as the compound, how does the Potency read?
**A.** 249 nM (active) and 219 nM (active) and 60.1 nM (active)

**Q.** For `O=Cc1ccco1`, which Potency is on record?
**A.** inactive

**Q.** Which Potency does the source give for `Oc1c(Cl)c(Cl)c(Cl)c(Cl)c1Cl` here?
**A.** inactive

**Q.** With `CN(C)c1ccc(C(=O)c2ccc(N(C)C)cc2)cc1` as the compound, how does the Potency read?
**A.** inactive

**Q.** For `CCCCCCOC(=O)c1ccccc1C(=O)OCCCCCC`, which Potency is on record?
**A.** inactive

**Q.** Which Potency does the source give for `Cc1c(COC(=O)[C@@H]2[C@H](/C=C(\Cl)C(F)(F)F)C2(C)C)cccc1-c1ccccc1` here?
**A.** inactive

**Q.** With `CCCCCCCCOC(=O)c1ccccc1C(=O)OCCCCCCCC` as the compound, how does the Potency read?
**A.** inactive

**Q.** With `Oc1cc(Cl)ccc1Oc1ccc(Cl)cc1Cl` as the compound, how does the Potency read?
**A.** 35.5 µM (active) and 23.9 µM (active)

**Q.** With `CC(C)NC(C)C` as the compound, how does the Potency read?
**A.** inactive

**Q.** Which Potency does the source give for `COP(=S)(OC)Oc1ccc([N+](=O)[O-])cc1` here?
**A.** inactive

**Q.** With `CCC(C)(C)c1ccc(O)cc1` as the compound, how does the Potency read?
**A.** inactive

**Q.** With `N#CCCCl` as the compound, how does the Potency read?
**A.** inactive
